MBNL1-CUG inh: MBNL1-poly(CUG) RNA binding inhibition. TR-FRET MBNL1-His/biotin-(CUG)12 binding, 665/545 ratio. AID 2675. Potency, µM (titrated, usually from 57.5 µM), hits mostly inhibitors. Q9NR56. 280,000 compounds, 0.036% hits; active = well fitted inhibition curve with a large enough effect in the signal ratio, with a control signal flat, not every such curve was filed as active; inconclusive = small, poorly fitted or top-dose-only effect, or effect the other way, or a change in a side signal; inactive = no such curve, though single readings can be large or run the other way; the % refers to the signal ratio
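His-tagged MBNL1 binding to biotinylated (CUG)12 RNA was measured by TR-FRET using terbium anti-His antibody (0.055 ng/ul final) and streptavidin-XL665 (5 nM final). Compounds were titrated 92 nM to 58 uM; 60 min at room temperature.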
DRD3 antagonist: D3 dopamine receptor (human) antagonism | max response, negative = inhibition, % | D3R cells, DiscoveRx beta-arrestin luminescence, antagonist mode; stronger effect = lower value | AID 652054 | 360,000 compounds, 2.5% hits | P35462; in the data active = max response below about -50%; inconclusive = no clear call, values can overlap the other calls
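Cells expressing the human receptor were seeded at 1500 cells/well, incubated overnight at 37 degrees C in 5% CO2, then exposed to library compounds with dopamine controls for 90 minutes at 37 degrees C before luminescent detection.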
CBFb-RUNX1 inh: inhibitors of human CBF-beta and RUNX1 interaction. Q01196+Q13951. AlphaScreen CBFb-His/RUNX1-biotin binding, biochemical. Potency, µM (series often up to 59.8 µM), most hits filed as inhibitors. 230,000 tested, under 10 active
Target sequence (Q01196 whole entry, looked up): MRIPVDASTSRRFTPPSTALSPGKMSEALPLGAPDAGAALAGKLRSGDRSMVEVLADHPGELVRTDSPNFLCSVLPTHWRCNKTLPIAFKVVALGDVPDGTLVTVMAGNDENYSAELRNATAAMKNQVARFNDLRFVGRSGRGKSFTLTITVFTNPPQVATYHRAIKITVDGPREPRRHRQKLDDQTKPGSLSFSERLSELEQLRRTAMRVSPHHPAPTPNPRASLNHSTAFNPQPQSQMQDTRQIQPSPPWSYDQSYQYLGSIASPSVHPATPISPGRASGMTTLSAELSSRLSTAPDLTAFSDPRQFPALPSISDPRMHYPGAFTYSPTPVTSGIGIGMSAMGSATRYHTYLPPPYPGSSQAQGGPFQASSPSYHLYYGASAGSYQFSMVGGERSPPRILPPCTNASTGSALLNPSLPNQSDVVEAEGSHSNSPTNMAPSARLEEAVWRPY
Target sequence (Q13951 whole entry, looked up): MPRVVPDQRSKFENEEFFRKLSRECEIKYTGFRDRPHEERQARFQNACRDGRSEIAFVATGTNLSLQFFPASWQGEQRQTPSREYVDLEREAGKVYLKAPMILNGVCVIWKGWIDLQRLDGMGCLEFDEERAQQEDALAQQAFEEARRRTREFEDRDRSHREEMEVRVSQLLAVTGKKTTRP
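Inhibition was taken as any reduction in AlphaScreen signal from the CBF-beta–RUNX1 pair (His and biotin tags, 30 nM each), measured after compound (15 min) and bead (90 min) incubations at room temperature.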
PTHR1 agonist: agonists of human PTHR1 parathyroid hormone receptor; Q03431; HEK293 GP2 PTHR1 cells, GloSensor cAMP luminescence, 1 h; Potency, µM (top dose mostly 115 µM), most hits filed as activators; 410,000 compounds, 0.075% hits; AID 743266; also: nearly all actives have a fitted effect of over 55% in size
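HEK-293-derived GP2 cells expressing PTHR1 and a GloSensor cAMP reporter, 3,000/well, plated overnight, given luciferin plus IBMX (each 0.5 mM as added) for 1 h at 37 °C, then compound for 1 h at 37 °C. Luminescence was read after 15 min at room temperature.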
Integrin act MD: activates integrin-mediated alleviation for muscular dystrophy; alpha7betagal myoblasts, beta-gal FDG fluorescence, 48 h; Potency, µM (titrated, usually from 38.3 µM), hits mostly activators; 350,000 compounds, 0.064% hits; also: nearly all actives have a fitted effect of over 60% in size
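Alpha7betagal+/- myoblasts (passage 13) were plated 16-24 hr, then exposed to compounds (1:260 dilution of DMSO stock) for 48 hours at 37C. After MPER lysis, β-galactosidase reporter activity was read as FDG fluorescence (ex 480/em 540) after 30 minutes.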
D3 ag: D3 dopamine receptor (human) agonism | D3R DiscoveRx beta-arrestin cells, luminescence, 90 min | max activation, % | 410,000 compounds, 0.58% hits; in the data active = max activation above about 30%
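Agonist-mode cell screen: cells plated at 1500/well and incubated overnight at 37 °C, then exposed to library compounds for 90 min at 37 °C. Detection reagent was added for 30–60 min at room temperature, and luminescence was read.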
Large screens that a line does not name were inactive; ! = not confirmed by another sample. The list is not random: actives were taken first. Their share in the collection is about 2.8%. Unless noted, calls follow the shape of the dose curve; as a rule, active = well fitted curve in the direction sought with a large enough effect; inconclusive = small, poorly fitted or top-dose-only effect, or another doubt; inactive = no such curve, though single readings can be large; an effect the other way counts as inactive or inconclusive.

Cc1ccc(CN2C(=O)C(C)Nc3ncnc(N4CCOCC4)c32)cc1 (stereo not drawn)	DRD3 antagonist inconclusive (no result: MBNL1-CUG inh, CBFb-RUNX1 inh)
O=[N+]([O-])c1ccc(N2CCNCC2)cc1Sc1nc2ccccc2[nH]1	MBNL1-CUG inh inconclusive, DRD3 antagonist -66.5
Cc1ccc(CN2CCN(Cc3ccccc3C(F)(F)F)CC2)cc1	DRD3 antagonist -72
Clc1c(-c2nnc3n2CCC3)sc2ccccc12	MBNL1-CUG inh inconclusive
CC[C@]12c3[nH]c4ccc(Cl)cc4c3CCN1C(=O)[C@@H](CC(=O)NCCCn1ccnc1)C[C@@H]2C(=O)N1CCN(C(=O)c2ccco2)CC1	D3 ag 49.3 (no result: MBNL1-CUG inh, CBFb-RUNX1 inh)
CNCCCNC(=O)c1ccc(/C=N/O)nc1	PTHR1 agonist inconclusive
COc1cccc(CNC(=O)c2cc3c(s2)-c2c(C)cccc2OC3)c1	none (no result: MBNL1-CUG inh, DRD3 antagonist, CBFb-RUNX1 inh, Integrin act MD)
Cn1c(=O)n(CCOc2ccc(Cl)cc2Cl)c2ccccc21	none
CCn1c(SCC(=O)N(C)CC(=O)Nc2ccc(OC)cc2)nnc1-c1ccco1	none (no result: MBNL1-CUG inh, CBFb-RUNX1 inh)
C=CCNCCCCOc1ccc(OCc2ccccc2)cc1	none
CCN(CC)C(=O)[C@H]1CC(CC(=O)NCCc2ccccn2)C(=O)N2CCc3c([nH]c4ccccc34)[C@]12C (stereo partly drawn)	DRD3 antagonist -54.5 (no result: MBNL1-CUG inh, CBFb-RUNX1 inh)
COc1ccccc1NC(=O)Cn1c(C)cc(C)c(C#N)c1=O	none (no result: MBNL1-CUG inh, DRD3 antagonist, CBFb-RUNX1 inh, Integrin act MD)
CC(C)CCNC(=O)CN(Cc1ccccc1)C(=O)CCC(=O)Nc1ccccn1	none (no result: CBFb-RUNX1 inh)
Cc1ccc(NC(=O)C[n+]2cc(-c3ccc(C)cc3)n3c2CCC3)cc1	DRD3 antagonist -66 (no result: MBNL1-CUG inh)
COC(=O)CCC[C@H]1CC2(C[C@H](CCCO[Si](C)(C)C(C)(C)C)N1C(=O)OC(C)(C)C)OCCO2	none (no result: MBNL1-CUG inh, CBFb-RUNX1 inh)
O=C(CNC(=O)c1nc[nH]c1C(=O)N1CCNCC1)OCc1ccccc1	none (no result: MBNL1-CUG inh, CBFb-RUNX1 inh)
c1ccc(COc2cccc(-c3cc4nc(NCCOc5ccccc5)ccn4n3)c2)cc1	none (no result: MBNL1-CUG inh, CBFb-RUNX1 inh, Integrin act MD)
O=C(CCCN1CCN2CCCC2C1)c1ccc(F)cc1 (stereo not drawn)	none (no result: MBNL1-CUG inh, DRD3 antagonist, CBFb-RUNX1 inh, PTHR1 agonist, Integrin act MD)
CC(O)CNCCOc1ccccc1OCc1ccccc1 (stereo not drawn)	DRD3 antagonist -79.7
CS(=O)(=O)N(CC(=O)N1CCCC1)C1CCCCC1	none (no result: MBNL1-CUG inh, CBFb-RUNX1 inh)
CNCCCCOc1ccccc1-c1ccccc1	DRD3 antagonist -75.9, PTHR1 agonist inconclusive
Nc1ccc(S(=O)(=O)NN=CC=Cc2ccccc2[N+](=O)[O-])cc1	DRD3 antagonist -65 (no result: MBNL1-CUG inh, CBFb-RUNX1 inh)
CCN1CCN(CCOc2cccc(Cl)c2Cl)CC1	DRD3 antagonist inconclusive, D3 ag 67
CCN(CC)C1CCN(C(=O)c2cc(COc3ccc(-n4cncn4)cc3)on2)C1 (stereo not drawn)	none (no result: CBFb-RUNX1 inh)
CCN(CC(=O)Nc1ccc(OC)c(Cl)c1)CC(=O)NC(C)C	none
COc1cc(NC(=O)C2CC(=O)NC3=C2C(=O)CCC3)c(OC)cc1Cl (stereo not drawn)	D3 ag 39
CCN(CC)CCN(C(=O)c1ccc2c(c1)CCCC2)c1nc2c(C)cccc2s1	DRD3 antagonist -51 (no result: CBFb-RUNX1 inh)
CCn1c(CNc2nc3ccccc3n2C(C)C)nc2ccccc21	DRD3 antagonist -59
COCCCNCCCCOc1ccccc1-c1ccccc1	DRD3 antagonist -77.6
CCc1nc2ccc(C(=O)Nc3cc(-c4ccccc4)ccc3OC)cn2c1N(C)CCCc1ccccc1	DRD3 antagonist inconclusive, PTHR1 agonist inconclusive (no result: MBNL1-CUG inh, CBFb-RUNX1 inh, Integrin act MD)
CCOC(=O)C1CCCN(C(=O)c2ccc(F)c(C)c2)CC1 (stereo not drawn)	none (no result: MBNL1-CUG inh, CBFb-RUNX1 inh, Integrin act MD)
O=[N+]([O-])c1ccc(S(=O)(=O)Nc2ccccn2)cc1	MBNL1-CUG inh inconclusive (no result: CBFb-RUNX1 inh)
CCc1ccc(Sc2cc(C(=O)NCCN3CCOCC3)c3ccccc3n2)cc1	Integrin act MD 11.2µM
O=C(CN1/C(=C(/O)c2ccccc2)C(=O)c2ccccc2S1(=O)=O)c1ccccc1	DRD3 antagonist -88.2
O=C(/C=C/c1ccccc1)NC(=S)NNC(=O)Cc1cccs1	DRD3 antagonist -72
CN(C)CCCNC(=O)C[C@H]1C[C@H](C(=O)N2CCOCC2)[C@@]2(C)c3[nH]c4cc(-c5ccco5)ccc4c3CCN2C1=O	none (no result: MBNL1-CUG inh, CBFb-RUNX1 inh)
COc1ccc(C(=O)O)nc1C	none
CCN1CCc2nc(N)oc2CC1	D3 ag 41! (no result: MBNL1-CUG inh, Integrin act MD)
COc1ccc(C(=O)Nc2nc(N3C(=O)c4ccccc4C3=O)n(-c3ccccc3)n2)cc1	DRD3 antagonist -91
Cc1nc(-c2ccc(Cl)cc2)sc1C1(C)CC(c2ccc([N+](=O)[O-])cc2)=NO1 (stereo not drawn)	D3 ag 51
COc1ccc(C(=O)C2CCCN(Cc3c(F)ccc(F)c3F)C2)c(OC)c1 (stereo not drawn)	none (no result: CBFb-RUNX1 inh)
OCCNCCOc1ccccc1-c1ccccc1	DRD3 antagonist -75.9
O=C1C(=O)N(CC2CCCO2)C(c2ccccc2[N+](=O)[O-])/C1=C(/O)c1ccccc1 (stereo not drawn)	none
Fc1ccccc1Cc1noc(CN(Cc2ccccn2)CC2CCCO2)n1 (stereo not drawn)	none
Cc1cccc(N2CCN(C(=O)c3ccncc3)CC2)c1C	D3 ag 46.4
c1ccc(COc2cccc(-c3cc4nc(NCCc5ccncc5)ccn4n3)c2)cc1	D3 ag 87.9 (no result: MBNL1-CUG inh, CBFb-RUNX1 inh, Integrin act MD)
COc1ccc(C2=Nc3ccc(C)cc3C(c3ccccc3)N2CC(=O)NN)cc1 (stereo not drawn)	DRD3 antagonist -105, PTHR1 agonist inconclusive, Integrin act MD inconclusive

Screening data: PubChem, National Center for Advancing Translational Sciences (NCATS)
